# Source: PubChem BioAssay (National Center for Advancing Translational Sciences (NCATS))
# Compounds with a hit are over-represented: about 21% of the library has one in this group of screens.
# NS1 inh: qHTS Assay for Inhibitors of Influenza NS1 Protein Function. Potency, µM (top dose mostly 46.1 µM), for inactives: top-dose activity, positive = more growth. 0.4% of 270,000 active. AID 2326, 2010; calls by dose curve; further: potency means the concentration at half of the fitted maximal effect; actives are rising curves; nearly all actives have a fitted effect of over 50% in size
#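 Growth recovery, yeast-based: influenza A NS1 expressed in S. cerevisiae causes slow growth, and suppressors are detected by OD600. The parent strain without NS1 is used as positive control.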
# Shiga toxin inh: A qHTS for Small Molecule Inhibitors of Shiga Toxin. inhibition, % at 38.7 µM. 9.2% of 290,000 active. Vero cells, Shiga toxin protein synthesis inhibition reporter. AID 2315, 2010; in the data active means inhibition mostly above about 28%, no sharp cut-off; inactive means mostly below about 43%; further: 0% is about no effect
# Sm TGR inh: qHTS Assay for the Inhibitors of Schistosoma Mansoni Peroxiredoxins | Schistosoma mansoni thioredoxin glutathione reductase (TGR), Q962Y6 | purified TGR, DTNB reduction, TNB absorbance 405 nm | Potency, µM (top dose mostly 114 µM), for inactives: top-dose activity change, negative = inhibition, actives largely listed as inhibitors | 3% of 360,000 active | AID 485364, 2010; further: potency means the concentration at half of the fitted maximal effect; on the % scale 0 is the no-effect control and ±100 the full control effect; nearly all actives have a fitted effect of over 60% in size
#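 First, TGR (20 nM dispensed) and NADPH were mixed with compound. Second, a 15 min room-temperature incubation followed. Third, further NADPH and then DTNB were added to start the reaction. Finally, TNB absorbance was monitored kinetically.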
# Pf growth 48h: Primary qHTS for delayed death inhibitors of the malarial parasite plastid, 48 hour incubation; P. falciparum luciferase growth in erythrocytes, 48 h; Potency, µM (highest dose often 28.7 µM), without a hit: at the top dose activity change, negative = inhibition, most hits filed as inhibitors; 5.9% of 310,000 active; further: potency means the concentration at half of the fitted maximal effect; on the % scale 0 is the no-effect control and ±100 the full control effect
#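 Luciferase-expressing P. falciparum in infected erythrocytes (2% hematocrit, 0.1% parasitemia final) in RPMI 1640/0.5% Albumax were exposed to compound for 48 hours at 37 C, 5% CO2; growth read as luminescence.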
# Pf growth 96h: Primary qHTS for delayed death inhibitors of the malarial parasite plastid, 96 hour incubation; 6.9% of 320,000 active; P. falciparum luciferase reporter growth, 96 h; Potency, µM (titrated, usually from 28.7 µM), inactives show at the highest dose activity change, negative = inhibition, hits mostly inhibitors; further: potency means the concentration at half of the fitted maximal effect; on the % scale 0 is the no-effect control and ±100 the full control effect
#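 P. falciparum expressing integrated firefly luciferase, in erythrocytes at 2% hematocrit, 0.05% parasitemia, incubated with compounds 96 h at 37 C, 5% CO2. Growth inhibition read as loss of luminescence; two-generation exposure targets delayed-death apicoplast inhibitors.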
# Cycloheximide cs: Cycloheximide Counterscreen for Small Molecule Inhibitors of Shiga Toxin. cell reporter, cycloheximide protein synthesis inhibition counterscreen. max response, %. 12% of 300,000 active. AID 2314, 2010; in the data active means max response mostly above about 13%, no sharp cut-off; inactive means mostly below about 14%; further: read at 38.3 µM for the half of the compounds with a filed dose; 0% is about no effect
# * marks the source's active call; other numbers are inactive results; ? = inconclusive; nt = not tested or not shown; [ ] = another dose, or the depositor's remark. Unless noted, the call rests on the fitted dose curve; in most records, active means well fitted curve in the direction sought with a large enough effect; inconclusive means small, poorly fitted or top-dose-only effect, or another doubt; inactive means no such curve, though single readings can be large; an effect the other way counts as inactive or inconclusive.
SMILES,NS1 inh,Shiga toxin inh,Sm TGR inh,Pf growth 48h,Pf growth 96h,Cycloheximide cs
CC1CCN(CC2CCN(C(=O)NCc3ccc(F)cc3)CC2)CC1,nt,nt,9%,nt,nt,nt
COC(=O)CSc1nc(N)c(C#N)c(-c2ccco2)c1C#N,-3%,-20,?,21%,33%,7
Cc1ccc(C)c(N2CCN(C(=O)CCS(=O)(=O)c3cc4c(cc3Cl)NC(=O)CO4)CC2)c1,nt,nt,3%,nt,nt,nt
CCOC(=O)CNC(=O)N1CCCC(C(=O)c2ccccc2SC)C1 (stereo unspecified),0%,20,3%,8%,0%,1
O=C(N/N=C/c1ccncc1)C1CC1C(=O)N/N=C/c1ccncc1 (stereo unspecified),7%,-6,-7%,-6%,55%,5
O=C(O)/C(=C\c1ccncc1)c1cccc2ccccc12,0%,nt,nt,nt,nt,nt
CC(C)(C)c1ccc(C(=O)N2CCCC2c2cccs2)cc1 (stereo unspecified),-36%,3,10%,15µM*,?,-2
COc1cccc(OC)c1OC(=O)/C=C/c1ccc(C)o1,-12%,-3,35µM*,-1%,2%,-5
O=C(O)c1nn(CCOc2ccc(Br)cc2)c(=O)c2ccccc12,-23%,-2,-2%,38%,27%,-1
O=C(C1=C(O)C(=O)N(CCc2ccccc2)C1c1cccs1)c1ccco1 (stereo unspecified),nt,26,-15%,4%,-14%,2
Cc1ccccc1C(=O)c1c[nH]c(C(=O)NCc2ccco2)c1,11%,-10,-34%,11%,-6%,-3
COc1cccc(NC(=O)C(=O)NCCc2csc(-c3ccc(C)cc3)n2)c1,nt,nt,11%,nt,nt,nt
COC(=O)C1=C(CS(=O)(=O)c2cc(Cl)ccc2OC)NC(=O)NC1c1ccccc1 (stereo unspecified),nt,nt,-10%,nt,nt,nt
COc1ccc(CN2C(=O)CS(=O)CC2=O)cc1OC,20%,-5,-24%,5%,57%,8
Cc1cc(C(=O)Cn2nnc3ccccc3c2=O)c(C)n1Cc1cccs1,0%,52,?,82%,107%,37*
CCOC(=O)C1(Cc2cccc(OC)c2)CCCN(C(=O)c2cc(C)[nH]n2)C1 (stereo unspecified),6%,-14,6%,24%,37%,-5
Nc1nc(-c2ccc(S(=O)(=O)N3CCCCC3)cc2)cs1,nt,nt,-5%,?,13µM*,nt
Brc1ccc(-c2ncc3ccccn23)cc1,-74%,88*,28µM*,32%,114%,60*
COc1ccc(NS(=O)(=O)NC(=O)c2cn(C)c3ccccc23)cc1,-13%,11,-13%,26%,11%,9
COC(=O)C1(O)CC(CC(C)C)=NN1C(=O)c1ccccc1 (stereo unspecified),1%,27,-8%,11%,0.29µM*,9
COc1ccccc1CNC(=O)COC(=O)c1ccc(C)c(S(=O)(=O)N2CCCCC2)c1,16%,12,7%,14%,-2%,-2
COc1ccccc1-c1noc(-c2ccco2)n1,-20%,80*,-2%,77%,nt,51*
CN(C)CCCNC(=O)CC(c1ccc(F)cc1)c1ccco1 (stereo unspecified),-3%,-7,-13%,1%,?,-4
CC1=NN(C(N)=S)C(=O)C1N=Nc1ccc(C)cc1C (stereo unspecified),-206%,59*,-2%,nt,8.3µM*,29*
COc1ccccc1NC(=O)CSC1=Nc2ccccc2C2=NC(CC(=O)NCc3ccco3)C(=O)N12 (stereo unspecified),nt,nt,2%,nt,nt,nt
SMILES,NS1 inh,Shiga toxin inh,Sm TGR inh,Pf growth 48h,Pf growth 96h,Cycloheximide cs
CCCCNC(=O)c1cnc2n(c1=O)CCS2,-1%,15,-1%,13%,32%,0
CCc1cccc2c(C(=O)COC(=O)c3nccnc3N)c[nH]c12,nt,nt,-7%,-2%,3%,nt
O=C(O)c1ccc(Nc2nc(-c3cccnc3)nc3ccccc23)cc1,12%,-3,-5%,20%,31%,-3
O=C(NCCc1ccco1)C(=O)NCC1CCCN1S(=O)(=O)c1ccccc1 (stereo unspecified),nt,nt,?,-13%,?,nt
c1ccc(N2CCN(CC3CCCCC3)CC2)cc1,0%,-8,7%,7%,143%,-1
CC(=O)Nc1ccc(NC(=O)C(C)OC(=O)CCc2c[nH]c3ccccc23)cc1 (stereo unspecified),nt,nt,0%,-16%,-1%,nt
CC(=O)Nc1ccc(NC(=O)c2nc(S(=O)(=O)Cc3ccc(F)cc3)ncc2Cl)cc1,nt,nt,3.2µM*,nt,nt,nt
O=C(CSc1nc(-c2ccc(F)cc2)cc(C(F)(F)F)n1)NCc1ccccc1,nt,nt,0%,nt,nt,nt
O=C(/C=C/c1ccccc1)NC1CC2CCCC(C1)N2Cc1ccccc1 (stereo unspecified),4%,-8,9%,?,2.3µM*,-2
CCOc1ccc(OCC)c(S(=O)(=O)n2ccnc2C)c1,-77%,-5,10%,140%,?,-2
CCN(CC)S(=O)(=O)c1ccc2c(c1)c(C(=O)O)cn2C,2%,-24,1%,8%,6.6µM*,-2
CCCNc1nc2c(c(=O)n(C)c(=O)n2C)n1Cc1ccc(F)cc1,-24%,17,0%,1%,-7%,-3
C/C(O)=C\c1nc2ccccc2oc1=O,-87%,47*,-11%,?,?,25*
O=C(Nc1ccc2[nH]ccc2c1)c1ccc(F)cc1,2%,16,12%,165%,471%,13*
O=C(NCC1CCCN(Cc2ccccc2F)C1)c1cccc(C(F)(F)F)c1 (stereo unspecified),3%,9,-3%,-5%,12µM*,-2
Cc1ccc2nc(C)cc(C(=O)N3CCCC(N4CCN(c5ccccc5C)CC4)C3)c2c1 (stereo unspecified),-42%,-8,1%,12µM*,1%,8
Cc1cc(OC(C)C(=O)NCc2ccccn2)c2c(C)cc(=O)oc2c1 (stereo unspecified),2%,8,1%,1.7µM*,3.7µM*,-4
CN(C)c1nc(-c2ccccc2)[n+](C)s1,-6%,-16,-4%,12µM*,23%,-6
Cc1ccc(NC(=O)c2ccn(C)n2)c(Br)c1,-2%,163*,1%,423%,5%,81*
